Values joined by “and” are separate entries in the source; they are usually repeats but may differ in a detail not shown here. Identical values can stand only once. More than one record can exist for a structure, and the calls need not agree. Active and inactive are the calls of the source. How the source made its calls: active means hit-call score of the fitted dose curve at least 0.9, where 1 is the maximum; inactive means score below 0.9.
read-out: Tissue Factor, F3 (gene 2152); experiment: BSK_LPS_TissueFactor: BioMAP Diversity Plus: LPS Assay for Tissue Factor Biomarker Activity (AID 2283084); conditions: primary human HUVEC with PBMC; actives raise or lower the signal
Experimental: BSK_LPS is a cell-based, multiplexed-readout assay that uses umbilical vein endothelium and peripheral blood mononuclear cells, a human vascular primary cell co-culture, with measurements taken at 24 hours after chemical dosing in a 96-well plate.BSK_LPS_TissueFactor is an assay component measured in the BSK_LPS assay. It measures CD142 Tissue Factor antibody related to regulation of gene expression using ELISA technology.Data from the assay component BSK_LPS_TissueFactor was analyzed into 1 assay endpoint. This assay endpoint, BSK_LPS_TissueFactor, was analyzed with bidirectional fitting relative to DMSO as the negative control and baseline of activity. Using a type of binding reporter, gain or loss-of-signal activity can be used to understand changes in the signaling as they relate to the gene F3. Furthermore, this assay endpoint can be referred to as a primary readout, because this assay has produced multiple assay endpoints where this one serves a signaling function. To generalize the intended target to other relatable targets, this assay endpoint is annotated to the cytokine intended target family, where the subfamily is coagulation factor.
The levels of cell surface (or secreted, indicated by the prefix "s") biomarker endpoints were measured by ELISA. Overt cytotoxicity to cells in confluent adherent cultures (all systems other than the BT system) was assessed by measuring total protein levels using sulforhodamine B (SRB) staining in parallel cultures at the time of biomarker measurements, indicated as SRB endpoints. For proliferation assays for adherent cell types, individual cell types are cultured at sub-confluence and relative cell numbers quantified by SRB staining at time points optimized for each system (48 h: 3C and CASM3C systems; 72 h: BT and HDF3CGF systems; 96 h: SAg system). SRB was performed by staining cells with 0.1% SRB after fixation with 10% TCA and reading wells at 560 nm.Viability and proliferation of PBMC (T cells) was quantified by Alamar Blue reduction for the SAg and BT systems. For PBMC viability (referred to as PBMC Cytotoxicity within the assay endpoint names), cells were plated (75,000/well in a 96-well plate) and then chemical samples added for 1 h before addition of activators, SEB and TSST-1 (20 ng/mL final concentration each). Cells were incubated for 90 h. Then, Alamar Blue (20 uL/well) (Invitrogen, Cat DAL1100) was added for 6 h, and the plates were read with a fluorescence microplate reader at 546/580 nm (excitation/emission). For PBMC proliferation, cells were plated and activated as above but incubated for only 16 h prior to addition of Alamar Blue. Plates were read after 6 h.

Row | SMILES | outcome | AC50
1 | FC(F)(F)C(F)(F)C(F)(F)C(F)(F)C(F)(F)C(F)(F)C(F)(F)I | inactive | –
2 | FC1CC(F)(F)C(F)(F)C1(F)F (stereo not given) | inactive | –
3 | O=C(O)C=C(C(F)(F)F)C(F)(F)F | inactive | –
4 | O=C(O)C(F)(F)C(F)(F)C(F)(F)C(F)(F)C(F)(F)C(F)(F)C(F)(F)C(F)(F)C(F)(F)C(F)F | inactive | –
5 | OCC(F)(F)C(F)(F)C(F)(F)F | inactive | –
6 | CS(C)(=O)=O | inactive | –
7 | FC(F)(Br)C(F)(F)C(F)(F)C(F)(F)C(F)(F)C(F)(F)Br | inactive | –
8 | C=CC(F)(F)C(F)(F)C(F)(F)C(F)(F)C(F)(F)C(F)(F)C(F)(F)C(F)(F)F | inactive | –
9 | O=C(CC(=O)C(F)(F)C(F)(F)F)C(F)(F)F | inactive | –
10 | CCCCOCCOCCOC(=O)CCCCC(=O)OCCOCCOCCCC | inactive | –
11 | C#C[C@]1(O)CC[C@H]2[C@@H]3CCc4cc(OC)ccc4[C@H]3CC[C@@]21C | inactive | –
12 | COC(=O)CCC(F)(F)C(F)(F)C(F)(F)C(F)(F)F | inactive | –
13 | CCc1ccc(C(c2ccc(CC)cc2)C(Cl)Cl)cc1 | inactive | –
14 | O=P(O)(O)OCCC(F)(F)C(F)(F)C(F)(F)C(F)(F)C(F)(F)C(F)(F)F | inactive | –
15 | O=C(O)C(F)(F)C(F)(F)C(F)(F)C(F)(F)C(F)(F)C(F)(F)C(F)(F)C(F)(F)Cl | inactive | –
16 | C=C(C)C(=O)OCC(F)(F)C(F)(F)C(F)(F)F | inactive | –
17 | Nc1ccc([N+](=O)[O-])cc1O | inactive | –
18 | CCCCCCOC(=O)c1ccccc1O | inactive | 40.6 µM (active)
19 | C=C(C)C(=O)OCCC(F)(F)C(F)(F)C(F)(F)C(F)(F)C(F)(C(F)(F)F)C(F)(F)F | inactive | –

Row | SMILES | outcome | AC50
20 | FC(F)(F)C(F)(F)CNCC(F)(F)C(F)(F)F | inactive | –
21 | N=C(N)C(F)(F)C(F)(F)C(F)(F)C(F)(F)C(F)(F)C(F)(F)C(F)(F)F | inactive | –
22 | O=C(Cl)C(F)(F)C(F)(F)C(F)(F)C(F)(F)C(F)(F)C(F)(F)C(F)(F)C(F)(F)F | inactive | 39.5 µM (active) and 30 µM (active)
23 | FC(F)(F)C(F)(F)C(F)(F)N(C(F)(F)C(F)(F)C(F)(F)F)C(F)(F)C(F)(F)C(F)(F)F | inactive | –
24 | CCN(CC)c1ccc2c(C)cc(=O)oc2c1 | inactive | –
25 | OCC(F)(F)C(F)(F)C(F)(F)C(F)(F)C(F)(F)C(F)(F)F | inactive | –
26 | C=CC(F)(F)C(F)(F)C(F)(F)C(F)(F)C(F)(F)C(F)(F)C(F)(F)C(F)(F)C=C | inactive | –
27 | O=C(O)C(F)(F)C(F)(F)C(F)(F)C(F)(F)F | inactive | –
28 | FC(F)(F)C(F)(F)C(F)(F)C(F)(F)C(F)(F)C(F)(F)C(F)(F)C(F)(F)F | inactive | –
29 | CCCCCCC(C)OC(=O)CCCCC(=O)OC(C)CCCCCC (stereo not given) | inactive | –
30 | FC(F)(F)C(F)(F)C(F)(F)C(F)(F)CCI | inactive | –
31 | FC(F)(F)C(F)(F)C(F)(F)C(F)(F)C(F)(F)C(F)(F)CCS | inactive | –
32 | FC(F)(I)C(F)(F)C(F)(F)C(F)(F)I | inactive | –
33 | C=CC(=O)OCC(F)(F)C(F)(F)C(F)(F)C(F)(F)COC(=O)C=C | – | 36.4 µM (active) and 34.8 µM (active)
34 | C=CC/C=C/C/C=C/C/C=C/C | inactive | –
35 | O=S(=O)(OCC(F)F)C(F)(F)F | inactive | –
36 | Oc1ccc(Nc2ccccc2)cc1 | inactive | –
37 | CCCCCCCOC(=O)c1ccccc1C(=O)OCCCCCCC | inactive | –
38 | CCCCCCCCCCCCCCCC[N+](C)(C)Cc1ccccc1 | – | 10.7 µM (active)

Reference: PubChem BioAssay (EPA / NIEHS)
